# Inconclusive results are not listed. Calls of active or inactive are those of the source. The calls were made as follows: active = hit-call score of the fitted dose curve at least 0.9, where 1 is the maximum; inconclusive = response in the unintended direction; inactive = score below 0.9.
# Tests used:
# [1] = target: Histone deacetylase 3 (Homo sapiens) (UniProt O15379); experiment: NVS_ENZ_hHDAC3: NovaScreen (NVS) Enzymatic Assay for human Histone Deacetylase 3 (HDAC3) (AID 2283163)
# Summary of the method: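 Recombinant human HDAC3 with fluorescent substrate, 1 h after dosing; product separated from substrate by electrophoretic mobility shift and read by fluorescence. Primary screen at 25 uM in duplicate; actives (e.g. ≥30% inhibition) retested in concentration-response up to 50 uM.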
# [2] = target: human c-Jun N-terminal Kinases (JNK2), MAPK9 (gene 5601) (UniProt P45984); experiment: NVS_ENZ_hJNK2: NovaScreen (NVS) Enzymatic Assay for human c-Jun N-terminal Kinases (JNK2) (AID 2283171)
# Summary of the method: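 Cell-free recombinant human JNK2 activity assay; fluorescent substrate and product separated by electrophoretic mobility shift, read 1 h after dosing. Primary duplicate screen at 25 uM; actives run in concentration-response up to 50 uM, relative to DMSO.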
# [3] = target: cAMP-dependent protein kinase catalytic subunit alpha (Homo sapiens) (UniProt P17612); experiment: NVS_ENZ_hPKA: NovaScreen (NVS) Enzymatic Assay for human Protein Kinase A (PKA) (AID 2283192)
# Summary of the method: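 Recombinant human PKA with specific fluorescent substrate, product separated by electrophoretic mobility shift, read 1 h after dosing. Primary screen at 25 uM in duplicate; actives then run in concentration-response up to 50 uM, activity relative to DMSO.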
# [4] = target: human LYN Proto-Oncogene, Src family Tyrosine Kinase (LynA), LYN (gene 4067) (UniProt P07948); experiment: NVS_ENZ_hLynA: NovaScreen (NVS) Enzymatic Assay for human LYN Proto-Oncogene, Src family Tyrosine Kinase (LynA) (AID 2283173)
# Summary of the method: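 Recombinant kinase with fluorescent substrate; product separated from substrate by electrophoretic mobility shift and read 1 h after dosing. Duplicate screen at 25 uM, then concentration-response up to 50 uM; activity scored as signal loss against DMSO.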
# [5] = target: Collagenase 3 (Homo sapiens) (UniProt P45452); experiment: NVS_ENZ_hMMP13: NovaScreen (NVS) Enzymatic Assay for human Matrix Metalloproteinase-13 (MMP13) (AID 2283182)
# Summary of the method: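 Recombinant MMP13 cleaving fluorescent substrate, cell-free, measured 1 h after dosing. Primary duplicate screen at 25 uM; actives tested in concentration-response up to 50 uM; loss of signal relative to DMSO.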
# [6] = target: human Matrix Metalloproteinase-7 (MMP7), MMP7 (gene 4316) (UniProt P09237); experiment: NVS_ENZ_hMMP7: NovaScreen (NVS) Enzymatic Assay for human Matrix Metalloproteinase-7 (MMP7) (AID 2283183)
# Summary of the method: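 Cell-free fluorescence enzymatic assay read 1 h after compound addition, activity loss analyzed against DMSO. Primary duplicate testing at 25 uM; compounds meeting threshold rerun in singleton concentration-response up to 50 uM.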
# [7] = target: human Matrix Metalloproteinase-9 (MMP9), MMP9 (gene 4318) (UniProt P14780); experiment: NVS_ENZ_hMMP9: NovaScreen (NVS) Enzymatic Assay for human Matrix Metalloproteinase-9 (MMP9) (AID 2283190);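 also: cell-free recombinant MMP9 protease activity read by fluorescent substrate signal; active means inhibition seen as loss of fluorescence signal versus DMSO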
# Summary of the method: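 Extracted enzyme, fluorescent substrate, 1 h post-dose read. Single conc 25 uM in duplicate, then concentration series for actives. Activity = signal loss relative to DMSO negative control.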
# [8] = target: human Protein Phosphatase, Mg2+/Mn2+ Dependent 1A (PPM1A), PPM1A (gene 5494) (UniProt P35813); experiment: NVS_ENZ_hPPM1A: NovaScreen (NVS) Enzymatic Assay for human Protein Phosphatase, Mg2+/Mn2+ Dependent 1A (PPM1A) (AID 2283198)
# Summary of the method: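 Cell-free recombinant PPM1A phosphatase assay with fluorescent substrate, read 1 h after dosing by electrophoretic mobility shift. Chemicals screened in duplicate at 25 uM, then in concentration-response up to 50 uM; loss of activity versus DMSO.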
# [9] = target: human Phosphodiesterase 4A1 (PDE4A1), PDE4A (gene 5141) (UniProt P27815); experiment: NVS_ENZ_hPDE4A1: NovaScreen (NVS) Enzymatic Assay for human Phosphodiesterase 4A1 (PDE4A1) (AID 2283191)
# Summary of the method: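 Cell-free recombinant human PDE4A1 with fluorescent substrate; product separated by electrophoretic mobility shift, 1 h. Screened at 25 uM, then up to 50 uM in concentration-response; loss of signal fitted against DMSO.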
# [10] = target: human Phosphodiesterase 5 (PDE5), PDE5A (gene 8654) (UniProt O76074); experiment: NVS_ENZ_hPDE5: NovaScreen (NVS) Enzymatic Assay for human Phosphodiesterase 5 (PDE5) (AID 2283194)
# Summary of the method: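 Recombinant human PDE5 with specific substrate, read 1 h after dosing by fluorescence with electrophoretic mobility-shift separation of substrate and product. Initial single-concentration duplicate screen at 25 uM, actives followed in concentration series; loss of activity versus DMSO.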
# [11] = target: human Matrix Metalloproteinase-3 (MMP3), MMP3 (gene 4314) (UniProt P08254); experiment: NVS_ENZ_hMMP3: NovaScreen (NVS) Enzymatic Assay for human Matrix Metalloproteinase-3 (MMP3) (AID 2283185)
# Summary of the method: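 Cell-free recombinant human MMP3 activity, fluorescence intensity read 1 h after dosing. Primary screen duplicate at 25 uM, actives retested in concentration series; loss of signal vs DMSO baseline.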
# [12] = target: human Matrix Metalloproteinase-2 (MMP2), MMP2 (gene 4313) (UniProt P08253); experiment: NVS_ENZ_hMMP2: NovaScreen (NVS) Enzymatic Assay for human Matrix Metalloproteinase-2 (MMP2) (AID 2283184)
# Summary of the method: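 Cell-free recombinant MMP2 activity with a fluorescent substrate, read 1 h after dosing. Primary screen in duplicate at 25 uM; actives then run in concentration series; loss of signal fitted versus DMSO.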
# Sequence of human Matrix Metalloproteinase-7 (MMP7), MMP7 (gene 4316) (P09237 whole entry, looked up): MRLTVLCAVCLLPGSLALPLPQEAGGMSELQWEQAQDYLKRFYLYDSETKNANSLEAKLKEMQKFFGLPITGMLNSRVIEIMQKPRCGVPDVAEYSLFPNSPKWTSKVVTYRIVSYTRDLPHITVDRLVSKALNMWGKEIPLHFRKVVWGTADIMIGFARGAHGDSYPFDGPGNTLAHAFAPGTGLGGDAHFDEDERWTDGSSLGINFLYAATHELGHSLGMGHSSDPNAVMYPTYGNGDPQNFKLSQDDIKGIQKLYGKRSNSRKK
# Sequence of human Matrix Metalloproteinase-3 (MMP3), MMP3 (gene 4314) (P08254 whole entry, looked up): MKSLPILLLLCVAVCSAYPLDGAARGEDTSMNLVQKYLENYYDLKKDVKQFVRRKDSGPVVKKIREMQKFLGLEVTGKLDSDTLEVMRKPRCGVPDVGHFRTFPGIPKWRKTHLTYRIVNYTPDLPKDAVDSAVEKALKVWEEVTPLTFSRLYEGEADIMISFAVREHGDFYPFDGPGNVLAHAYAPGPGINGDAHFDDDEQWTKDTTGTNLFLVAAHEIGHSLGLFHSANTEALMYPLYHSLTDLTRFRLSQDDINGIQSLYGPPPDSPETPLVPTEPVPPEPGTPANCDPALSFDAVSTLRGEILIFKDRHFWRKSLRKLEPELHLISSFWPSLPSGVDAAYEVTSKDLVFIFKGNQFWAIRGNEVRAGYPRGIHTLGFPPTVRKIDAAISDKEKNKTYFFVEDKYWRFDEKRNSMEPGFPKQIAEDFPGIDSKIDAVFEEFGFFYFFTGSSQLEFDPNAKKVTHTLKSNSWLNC
# Sequence of human Protein Phosphatase, Mg2+/Mn2+ Dependent 1A (PPM1A), PPM1A (gene 5494) (P35813 whole entry, looked up): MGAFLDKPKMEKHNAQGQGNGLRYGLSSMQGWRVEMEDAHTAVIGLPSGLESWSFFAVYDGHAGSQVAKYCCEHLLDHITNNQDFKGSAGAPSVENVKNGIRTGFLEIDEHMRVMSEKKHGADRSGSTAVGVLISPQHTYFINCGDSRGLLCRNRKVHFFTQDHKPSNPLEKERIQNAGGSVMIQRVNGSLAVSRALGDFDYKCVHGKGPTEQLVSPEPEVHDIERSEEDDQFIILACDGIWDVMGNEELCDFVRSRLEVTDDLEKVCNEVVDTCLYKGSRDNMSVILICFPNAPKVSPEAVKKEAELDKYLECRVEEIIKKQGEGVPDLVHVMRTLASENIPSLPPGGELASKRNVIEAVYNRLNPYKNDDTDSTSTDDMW
# Sequence of human Matrix Metalloproteinase-9 (MMP9), MMP9 (gene 4318) (P14780 whole entry, looked up): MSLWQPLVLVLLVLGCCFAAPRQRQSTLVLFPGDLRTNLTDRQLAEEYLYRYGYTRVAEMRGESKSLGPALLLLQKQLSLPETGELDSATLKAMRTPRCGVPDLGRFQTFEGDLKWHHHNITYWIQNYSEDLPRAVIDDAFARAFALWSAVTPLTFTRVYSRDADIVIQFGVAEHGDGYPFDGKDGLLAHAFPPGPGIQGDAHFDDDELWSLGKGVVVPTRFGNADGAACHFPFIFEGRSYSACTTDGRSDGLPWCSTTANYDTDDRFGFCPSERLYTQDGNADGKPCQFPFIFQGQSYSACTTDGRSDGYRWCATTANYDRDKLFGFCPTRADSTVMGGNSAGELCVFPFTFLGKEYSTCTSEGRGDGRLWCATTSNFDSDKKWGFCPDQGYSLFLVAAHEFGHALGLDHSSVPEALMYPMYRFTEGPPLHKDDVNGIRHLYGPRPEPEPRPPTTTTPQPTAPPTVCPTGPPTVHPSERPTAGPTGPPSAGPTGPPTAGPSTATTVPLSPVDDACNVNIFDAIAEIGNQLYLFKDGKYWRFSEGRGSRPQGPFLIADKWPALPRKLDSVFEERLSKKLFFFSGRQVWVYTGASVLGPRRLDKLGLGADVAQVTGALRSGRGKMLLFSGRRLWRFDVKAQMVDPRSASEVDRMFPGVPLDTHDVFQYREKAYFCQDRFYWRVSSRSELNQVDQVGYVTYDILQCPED
# Sequence of human Matrix Metalloproteinase-2 (MMP2), MMP2 (gene 4313) (P08253 whole entry, looked up): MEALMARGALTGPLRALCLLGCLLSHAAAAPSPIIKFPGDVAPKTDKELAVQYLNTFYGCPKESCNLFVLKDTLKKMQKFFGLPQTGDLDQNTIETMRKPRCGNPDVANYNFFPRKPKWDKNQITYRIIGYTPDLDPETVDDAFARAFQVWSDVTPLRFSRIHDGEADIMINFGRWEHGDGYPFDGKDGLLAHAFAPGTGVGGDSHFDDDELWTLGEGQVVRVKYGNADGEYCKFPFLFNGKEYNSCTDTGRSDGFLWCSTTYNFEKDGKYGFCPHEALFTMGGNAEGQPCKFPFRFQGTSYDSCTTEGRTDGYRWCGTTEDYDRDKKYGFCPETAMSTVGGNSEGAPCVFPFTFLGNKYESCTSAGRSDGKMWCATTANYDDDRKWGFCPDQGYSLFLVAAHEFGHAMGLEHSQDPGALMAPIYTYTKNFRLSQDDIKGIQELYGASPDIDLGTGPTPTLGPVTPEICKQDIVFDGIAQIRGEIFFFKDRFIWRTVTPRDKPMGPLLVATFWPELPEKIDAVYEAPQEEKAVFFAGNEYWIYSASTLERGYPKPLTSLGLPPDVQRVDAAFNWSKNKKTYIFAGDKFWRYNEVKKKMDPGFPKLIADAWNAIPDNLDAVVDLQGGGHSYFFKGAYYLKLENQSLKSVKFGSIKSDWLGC
# Sequence of human c-Jun N-terminal Kinases (JNK2), MAPK9 (gene 5601) (P45984 whole entry, looked up): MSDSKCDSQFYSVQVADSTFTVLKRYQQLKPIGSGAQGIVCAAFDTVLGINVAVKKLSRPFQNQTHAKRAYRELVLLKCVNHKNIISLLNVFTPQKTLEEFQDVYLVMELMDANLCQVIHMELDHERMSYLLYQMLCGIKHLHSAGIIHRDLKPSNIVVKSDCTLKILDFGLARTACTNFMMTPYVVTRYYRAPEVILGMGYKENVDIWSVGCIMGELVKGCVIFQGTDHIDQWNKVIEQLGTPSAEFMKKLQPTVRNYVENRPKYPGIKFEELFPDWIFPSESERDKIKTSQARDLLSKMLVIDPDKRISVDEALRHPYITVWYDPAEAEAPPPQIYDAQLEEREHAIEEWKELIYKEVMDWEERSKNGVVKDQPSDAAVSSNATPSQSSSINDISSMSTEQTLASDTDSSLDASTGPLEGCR
# Sequence of Histone deacetylase 3 (Homo sapiens) (O15379 whole entry, looked up): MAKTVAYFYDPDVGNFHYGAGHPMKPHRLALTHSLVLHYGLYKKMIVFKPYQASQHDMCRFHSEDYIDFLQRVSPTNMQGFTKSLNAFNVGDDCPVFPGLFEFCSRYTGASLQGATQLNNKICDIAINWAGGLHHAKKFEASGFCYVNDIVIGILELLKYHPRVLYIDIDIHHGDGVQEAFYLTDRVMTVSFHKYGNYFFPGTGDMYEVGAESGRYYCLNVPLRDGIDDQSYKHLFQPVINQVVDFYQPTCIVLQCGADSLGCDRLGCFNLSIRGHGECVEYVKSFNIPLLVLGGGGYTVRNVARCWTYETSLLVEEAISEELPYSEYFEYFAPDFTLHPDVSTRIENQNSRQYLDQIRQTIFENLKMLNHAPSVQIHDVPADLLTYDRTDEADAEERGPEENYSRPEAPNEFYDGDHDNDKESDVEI
# Sequence of human Phosphodiesterase 4A1 (PDE4A1), PDE4A (gene 5141) (P27815 whole entry, looked up): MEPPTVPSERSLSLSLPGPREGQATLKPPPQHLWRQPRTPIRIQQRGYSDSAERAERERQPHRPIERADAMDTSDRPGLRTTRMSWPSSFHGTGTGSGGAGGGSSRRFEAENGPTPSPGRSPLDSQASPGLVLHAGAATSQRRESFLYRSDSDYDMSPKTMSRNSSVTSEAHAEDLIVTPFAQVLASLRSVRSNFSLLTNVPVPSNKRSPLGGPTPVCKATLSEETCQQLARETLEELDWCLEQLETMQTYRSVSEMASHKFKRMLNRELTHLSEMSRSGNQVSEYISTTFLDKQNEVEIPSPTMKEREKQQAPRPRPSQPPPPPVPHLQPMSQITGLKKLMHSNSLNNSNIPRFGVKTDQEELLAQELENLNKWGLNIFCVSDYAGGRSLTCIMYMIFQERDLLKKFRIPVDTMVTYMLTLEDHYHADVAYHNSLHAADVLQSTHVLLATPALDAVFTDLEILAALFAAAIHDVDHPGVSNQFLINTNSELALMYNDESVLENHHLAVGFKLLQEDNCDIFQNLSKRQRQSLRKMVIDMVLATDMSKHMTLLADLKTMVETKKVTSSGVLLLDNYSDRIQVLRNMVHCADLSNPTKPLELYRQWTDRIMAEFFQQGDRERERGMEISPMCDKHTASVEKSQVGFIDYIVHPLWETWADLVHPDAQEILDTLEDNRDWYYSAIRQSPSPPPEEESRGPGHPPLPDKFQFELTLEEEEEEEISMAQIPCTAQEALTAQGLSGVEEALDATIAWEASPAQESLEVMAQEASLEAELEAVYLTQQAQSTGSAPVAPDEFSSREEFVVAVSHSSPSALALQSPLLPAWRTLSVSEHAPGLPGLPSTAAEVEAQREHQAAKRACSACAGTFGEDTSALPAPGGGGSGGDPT
# Sequence of human LYN Proto-Oncogene, Src family Tyrosine Kinase (LynA), LYN (gene 4067) (P07948 whole entry, looked up): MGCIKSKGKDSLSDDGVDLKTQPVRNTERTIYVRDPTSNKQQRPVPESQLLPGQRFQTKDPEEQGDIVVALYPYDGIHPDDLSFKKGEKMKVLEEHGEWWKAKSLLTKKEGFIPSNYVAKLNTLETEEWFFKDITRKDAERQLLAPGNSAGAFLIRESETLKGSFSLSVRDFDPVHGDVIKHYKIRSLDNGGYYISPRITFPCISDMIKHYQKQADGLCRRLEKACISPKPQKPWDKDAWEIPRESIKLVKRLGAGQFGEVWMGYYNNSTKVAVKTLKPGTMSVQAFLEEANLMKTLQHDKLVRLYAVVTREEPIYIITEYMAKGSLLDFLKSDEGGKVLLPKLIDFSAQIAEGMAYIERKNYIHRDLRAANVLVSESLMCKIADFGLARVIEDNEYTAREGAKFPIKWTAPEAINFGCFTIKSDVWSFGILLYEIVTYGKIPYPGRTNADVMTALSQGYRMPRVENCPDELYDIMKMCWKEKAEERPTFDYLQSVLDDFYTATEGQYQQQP
smiles,measurement,setting,value
CC(=O)N1CCN(c2ccc(OC[C@H]3CO[C@](Cn4ccnc4)(c4ccc(Cl)cc4Cl)O3)cc2)CC1,outcome,[1],inactive
c1ccc(C[n+]2cccc3ccccc32)cc1,outcome,[1],inactive
COc1cc(C(=O)NC2CCN(C)CC2)ccc1Nc1ncc2c(n1)N(C1CCCC1)CC(F)(F)C(=O)N2C,outcome,[2],inactive
same,AC50,[3],6.04 µM (active)
CCCC(=O)OCCC(C)C,outcome,[2],inactive
CCN(CC)C(=O)c1cc(S(=O)(=O)Cc2ccccc2)c(N2CCC(c3ccccc3)CC2)cc1N(CC)CCN(C)C,outcome,[4],inactive
CCCCCCCCOC(=O)c1cc(O)c(O)c(O)c1,AC50,[5],2.83 µM (active)
same,AC50,[6],22.1 µM (active)
same,AC50,[7],1.09 µM (active)
CC/C(=C(/CC)c1ccc(O)cc1)c1ccc(O)cc1,outcome,[3],inactive
CCCCCCCCN(C)CCCCCCCC,outcome,[8],inactive
COc1cccc([C@H](O)C2CCN(CCc3ccc(F)cc3)CC2)c1OC,outcome,[9],inactive
same,outcome,[10],inactive
CC[C@H](NC(=O)c1cc(F)ccc1NS(=O)(=O)c1cccc2cccnc12)c1ccccc1,outcome,[10],inactive
CCCOC(=O)c1cc(O)c(O)c(O)c1,AC50,[11],11.9 µM (active)
CCCCOC(=O)c1ccc(O)cc1,AC50,[5],25 µM (active)
same,outcome,[11],inactive
COc1ccc2cc(S(=O)(=O)N[C@H](CC(=O)N[C@H](Cc3ccc(CN4[C@H](C)CCC[C@@H]4C)cc3)C(=O)N(C)C(C)C)c3ccc4c(c3)OCO4)ccc2c1,outcome,[7],inactive
CCCCCCCCOc1ccc(C(=O)c2ccccc2)c(O)c1,outcome,[11],inactive
O=C(Nc1ccc(Cl)cc1)Nc1ccc(Cl)c(Cl)c1,outcome,[9],inactive
CO[C@H]1/C=C/O[C@@]2(C)Oc3c(C)c(O)c4c(O)c(c(/C=N/N5CCN(C)CC5)c(O)c4c3C2=O)NC(=O)/C(C)=C\C=C\[C@H](C)[C@H](O)[C@@H](C)[C@@H](O)[C@@H](C)[C@H](OC(C)=O)[C@@H]1C,outcome,[5],inactive
same,outcome,[6],inactive
same,outcome,[12],inactive
COCC(C)OCC(C)OCC(C)O (centres undefined),outcome,[5],inactive
same,outcome,[6],inactive
Cc1cc(F)ccc1-c1cc(N2CC[C@@H](O)[C@H]2CO)ncc1N(C)C(=O)C(C)(C)c1cc(C(F)(F)F)cc(C(F)(F)F)c1,AC50,[10],4.05 µM (active)
O=C1CCC(C2CCCCC2)CC1,outcome,[11],inactive
O=C(O)Cn1c(=O)n(Cc2ccc(Br)cc2F)c(=O)c2ccc(Cl)cc21,outcome,[6],inactive
CN(C)C(=O)C1(N2CCCCC2)CCN(CC[C@@]2(c3ccc(Cl)c(Cl)c3)CN(C(=O)c3ccccc3)CCO2)CC1,outcome,[7],inactive
same,outcome,[10],inactive
CC(C)(O)c1ccc(CNC(=O)c2cccnc2Oc2ccc3nonc3c2)cc1,outcome,[8],inactive
C[C@]12CC[C@@H]3c4ccc(O)cc4CC[C@H]3[C@@H]1CC[C@H]2O,outcome,[6],inactive
CCCCCCCCCCCC[N+](C)(C)C,outcome,[12],inactive
CCN(Cc1cccnc1)C(=O)c1cccc(Cl)c1[C@]1(C)C(=O)N(Cc2ccc(OC)cc2OC)c2ccc(Cl)cc21,AC50,[5],9.38 µM (active)
same,AC50,[12],14.8 µM (active)
same,outcome,[11],inactive
same,AC50,[7],24.9 µM (active)
Cc1c2ccccc2c(C)c2c1ccc1ccccc12,outcome,[5],inactive
NCc1cccc(C2CCN(C(=O)c3ccc(C#Cc4ccccc4F)o3)CC2)c1,AC50,[5],19.5 µM (active)
same,AC50,[12],10.1 µM (active)
same,AC50,[7],30.1 µM (active)
O=C=NCCCCCCN=C=O,outcome,[7],inactive
CCOC(=O)O[C@H](C)OC(=O)c1ccc2c(c1)cc(C(=O)NC1CCN(C(C)C)CC1)n2Cc1cc(-c2ccc(Cl)s2)on1,AC50,[5],15.2 µM (active)
same,AC50,[7],30.9 µM (active)
CC(C)(c1cc(Br)c(O)c(Br)c1)c1cc(Br)c(O)c(Br)c1,outcome,[12],inactive
CN(C)c1ccc(C(=C2C=CC(=[N+](C)C)C=C2)c2ccc(N(C)C)cc2)cc1,outcome,[11],inactive
same,AC50,[7],14.5 µM (active)
O=C(O)c1ccccc1-n1cc(C(=O)O)c(=O)c2cc(Nc3c(F)cc(F)cc3Cl)c(Cl)cc21,AC50,[11],21.8 µM (active)
CCCCCCCCCC(=O)O,outcome,[8],inactive
